# Measurements taken from PubChem BioAssay (NCATS).
# Where “and” joins values, the source holds several entries; their conditions need not be identical. Equal entries are not always repeated. Records with an inconclusive call do not appear. A number with no mark means an inactive call. Calls follow the shape of the full dose curve.
# Biological target: Bile acid receptor (Homo sapiens) (UniProt Q96RI1)
# Experiment: qHTS assay for small molecule agonists of farnesoid X receptor signaling (AID 588527);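 also: series mostly up to about 77 µM; 0% = vehicle basal and 100% = reference agonist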
# Settings: HEK293T FXR-UAS-bla, beta-lactamase ratio, 16 h; active compounds read high
# Text: NIH Chemical Genomics Center [NCGC] U.S. Environmental Protection Agency [EPA] National Institutes of Environmental Health Sciences [NIEHS] National Toxicology Program [NTP] NCGC Assay Overview The farnesoid-X-receptor (FXR), a nuclear hormone receptor is highly expressed in liver, intestine, kidney and adrenal cortex. Natural ligands of FXR are the bile acids (Cholic acid, Chenodeoxy cholic acid etc). It is an important regulator of diverse metabolic pathways, including the bile acid homeostasis, lipid and glucose metabolisms. FXR regulates the expression of target genes by binding either as a monomer or as a heterodimer with RXR (retinoid X receptor). As FXR regulates a large number of target genes involved in bile acid, lipoprotein and glucose metabolisms, it is a potential pharmacological target for bile acid and lipid disorders. Thus screening environmental chemicals on FXR signaling can be used for the studies focused on metabolic syndrome, hepatic and intestinal toxicity etc.
# NCGC Assay Protocol Summary Using a beta-lactamase reporter-gene under control of Farnesoid X receptor (FXR) response element, a cell-based assay [GeneBLAzer FXR-UAS-bla assay developed by Invitrogen] was used to measure FXR ligands signaling. GeneBLAzer FXR-UAS-bla HEK293T cells were used with assay medium containing 10% dialyzed FBS. The assay was performed in clear bottom black Greiner 1536-well plates. Chenodeoxycholic acid and Guggulsterone were used in the screen as agonist and antagonist positive controls respectively. Library compounds were measured for their ability to stimulate the reporter gene activity. Compounds were screened in a titration series in 1536-well format. […] Data was normalized relative to Chenodeoxycholic acid control (100 uM, 100%), and DMSO only wells (basal, 0%). Concentration-response titration points for each compound were fitted to the Hill equation yielding concentrations of half-maximal stimulation (EC50) and maximal response (efficacy) values. qHTS protocol for FXR beta-lactamase assay in agonist mode [Step] [Parameter] [Value] [Description] 1. Reagent; 6 uL; 5000 cells/well 2. Incubation; 37 C for 5-7 hrs 3. Compounds; 23 nL; 0.59 nM to 92 uM 4. Controls (Chenodeoxycholic acid); 23 nL, - One column with dose response, start 200 uM, 1:2 dilutions in duplicates - Final concentrations of 100 uM and 60 uM in two columns 5. Incubation; 37 C for 16 hrs 6. Detection reagent; 1 uL of CCF4-dye 7. Incubation; RT for 2 hrs 8. Detection; Fluorescence; Envision plate reader
# Chain of Bile acid receptor (Homo sapiens) (Q96RI1 whole entry, looked up): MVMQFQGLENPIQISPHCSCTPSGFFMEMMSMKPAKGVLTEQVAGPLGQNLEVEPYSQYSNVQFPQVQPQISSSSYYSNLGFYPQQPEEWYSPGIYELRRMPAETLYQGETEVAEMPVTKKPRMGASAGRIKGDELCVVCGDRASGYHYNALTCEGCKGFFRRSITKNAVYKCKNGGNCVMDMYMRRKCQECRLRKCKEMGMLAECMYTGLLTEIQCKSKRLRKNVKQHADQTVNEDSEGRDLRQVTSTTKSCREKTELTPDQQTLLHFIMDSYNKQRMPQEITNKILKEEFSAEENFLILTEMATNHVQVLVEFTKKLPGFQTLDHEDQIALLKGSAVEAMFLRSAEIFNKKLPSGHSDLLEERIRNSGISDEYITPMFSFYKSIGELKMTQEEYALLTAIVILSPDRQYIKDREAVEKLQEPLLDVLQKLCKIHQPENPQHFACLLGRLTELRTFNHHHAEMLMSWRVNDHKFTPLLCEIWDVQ
row,SMILES,activation
1,CC/C(=C(/CC)c1ccc(O)cc1)c1ccc(O)cc1,2% and 5.54%
2,Cn1cnc2c1c(=O)[nH]c(=O)n2C,0.0385%
3,CCCCC1C(=O)N(c2ccccc2)N(c2ccccc2)C1=O,-3.79% and -9.64%
4,CCNc1nc(Cl)nc(NCC)n1,-2%
5,Cc1c(N(C)C)c(=O)n(-c2ccccc2)n1C,-2.31%
6,CNC(=O)Oc1ccc2c(c1)[C@]1(C)CCN(C)[C@@H]1N2C,1.98%
7,C[C@@H]1C[C@@H]([C@H](O)CC2CC(=O)NC(=O)C2)C(=O)[C@@H](C)C1,0.176% and -1.82% and 1.78%
8,CCOc1ccc(NC(C)=O)cc1,0.406% and 4.82%
9,O=C(NC(=O)c1c(F)cccc1F)Nc1cc(Cl)c(OC(F)(F)C(F)C(F)(F)F)cc1Cl (configuration not stated),-0.875%
10,NS(=O)(=O)c1cc2c(cc1Cl)NCNS2(=O)=O,-0.539% and 0.498%
11,O=c1ccc2ccccc2o1,2.18% and -1.67%
12,O=C(OCc1ccccc1)c1ccc(O)cc1,1.11%
13,Cc1ccc(O)cc1,-0.678%
14,O=C(Nc1ccc(Cl)cc1)Nc1ccc(Cl)c(Cl)c1,1.41%
15,COCC(=O)N(c1c(C)cccc1C)C(C)C(=O)OC (configuration not stated),3.52%
16,C[C@]12CC[C@@H]3c4ccc(O)cc4CC[C@H]3[C@@H]1CCC2=O,5.41%
17,C[C@H]1C(=O)O[C@@H]2CCN3CC=C(COC(=O)[C@](C)(O)[C@]1(C)O)[C@H]23,2.9%
18,CN(C)C(=S)SSC(=S)N(C)C,3.15%
19,CC(O)COc1ccccc1 (configuration not stated),-2.72%

row,SMILES,activation
1,CCN(CC)CCOc1ccc(/C(=C(\Cl)c2ccccc2)c2ccccc2)cc1,1.52%
2,CCOC(=O)C(C)(C)Oc1ccc(Cl)cc1,1.97%
3,Oc1c(Cl)cc(Cl)cc1Sc1cc(Cl)cc(Cl)c1O,-0.242%
4,CN(C)C(=S)SC(=S)N(C)C,1.4%
5,c1ccc2[nH]c(-c3cscn3)nc2c1,-0.341% and 3.24%
6,CNC(=O)Oc1cccc2ccccc12,-1.5%
7,O=C1C(c2[nH]c3ccccc3c2O)=Nc2ccccc21,0.121%
8,CCOc1ccccc1C(N)=O,-0.664%
9,COc1ccc2cc3[n+](cc2c1OC)CCc1cc2c(cc1-3)OCO2,-1.09%
10,Oc1ccc(Cl)cc1Cc1cc(Cl)ccc1O,1.29%
11,N#Cc1nn(-c2c(Cl)cc(C(F)(F)F)cc2Cl)c(N)c1S(=O)C(F)(F)F (configuration not stated),6.05%
12,Cc1cc(C(C)(C)C)c(O)c(C(C)(C)C)c1,9.91% and 2.64%
13,CN(C)c1ccc(C(=C2C=CC(=[N+](C)C)C=C2)c2ccc(N(C)C)cc2)cc1,-3.58% and -3.47%
14,O=C1c2cccc(O)c2C(=O)c2c(O)cccc21,-5%
15,CC[n+]1c(-c2ccccc2)c2cc(N)ccc2c2ccc(N)cc21,9.69%
16,CCOP(=S)(OCC)O/N=C(\C#N)c1ccccc1,8.69%
17,CCN(CC)C(=O)c1cccc(C)c1,0.006% and -2.52%
18,Oc1ccc(/C=C/c2cc(O)cc(O)c2)cc1,-3.05% and -1.39%
